Source: PubChem
Most compounds without a hit are left out; they make up all but 2.8% or so of the library.
POLI inh: inhibitors of human DNA polymerase iota; Q9UNA4; Pol iota fluorescent replication assay, 10 min; Potency, µM (doses to about 115 µM), for the others: at the highest dose activity, negative = inhibition, most hits filed as inhibitors; 390,000 tested, 1% active; further: potency means the concentration at half of the fitted maximal effect
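Fluorescent replication assay read twice, at 0 min and 10 min after adding 50 nM (final) substrate. Enzyme (10 nM) and compounds were first incubated 15 min at room temperature; enzyme-free buffer wells were negative controls.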
WRN inhibitor: WRN helicase (human) inhibition; 360,000 tested, 0.46% active; WRN helicase unwinding, fluorescent forked duplex, kinetic; Potency, µM (top dose mostly 114 µM), without a hit: at the top dose activity change, negative = inhibition, actives largely listed as inhibitors; AID 651768; further: potency means the concentration at half of the fitted maximal effect; on the % scale 0 is the no-effect control and ±100 the full control effect; nearly all actives have a fitted effect of over 55% in size
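Enzyme (20 nM final) and test compound sit together 15 min at room temperature before substrate addition. Substrate is a single-forked duplex oligonucleotide (100 nM) labelled with fluorophore and quencher, with 2 mM ATP; helicase unwinding raises red fluorescence, read kinetically.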
PI5P4Ka inh: PI5P4K alpha (human) kinase inhibition | P48426 | 330,000 tested, 1.2% active | max response, % | PI5P4Kalpha enzyme, ADP-Glo luminescence, 60 min; hits give low values; active means max response of -50% or lower; inconclusive means between -30% and -50%; inactive means -30% or higher; further: value at the top dose of about 77 µM; on the % scale 0 is the no-effect control and ±100 the full control effect
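ADP-Glo luminescence end-point read after a 60 min room-temperature kinase reaction of PI5P4Kalpha plus substrate, initiated with ATP at 5 microM final. Buffer: 0.038 M HEPES pH 7.4, EGTA, 0.1% CHAPS, 5% DMSO.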
POLH inh: DNA polymerase eta (human) inhibition; Q9Y253; recombinant Pol eta, fluorescent DNA replication assay; Potency, µM (series often up to 114 µM), inactives show at the highest dose activity change, negative = inhibition, actives largely listed as inhibitors; 390,000 tested, 1.2% active; AID 588591; further: potency means the concentration at half of the fitted maximal effect; on the % scale 0 is the no-effect control and ±100 the full control effect
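Pol eta at 10 nM preincubated with compounds 15 min at room temperature; reaction started with fluorescent substrate (50 nM final) and read kinetically at 0 and 10 min.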
Pol kappa inh: blocks human DNA polymerase kappa activity | Q9UBT6 | Potency, µM (series often up to 107 µM), for the others: top-dose activity, negative = inhibition, actives largely listed as inhibitors | purified Pol kappa, fluorescent DNA synthesis assay, 10 min | AID 588579 | 400,000 tested, 0.53% active; further: potency means the concentration at half of the fitted maximal effect; on the % scale 0 is the no-effect control and ±100 the full control effect
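10 nM Pol kappa preincubated 15 min at room temperature with compounds, then reaction started with substrate at 50 nM final. Fluorescence read kinetically at 0 and 10 min; buffer-only wells served as negative control.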
Pol beta inh: DNA polymerase beta (human) inhibition; P06746; Pol beta primer extension/strand displacement, fluorescence kinetic; Potency, µM (highest dose often 114 µM), for the others: at the highest dose activity change, negative = inhibition, most hits filed as inhibitors; 340,000 tested, 1.3% active; AID 485314; further: potency means the concentration at half of the fitted maximal effect; on the % scale 0 is the no-effect control and ±100 the full control effect
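Human Pol beta at 10 nM; strand-displacement substrate 50 nM final. Compound exposure 15 min at room temperature before start, reaction 10 min at room temperature.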
* hit, by the source's call; ? = inconclusive; . = no result given; ! = a repeat was not active; [ ] = dose if it differs, or a comment. Unless noted, the call rests on the fitted dose curve; in most records, active means well fitted curve in the direction sought with a large enough effect; inconclusive means small, poorly fitted or top-dose-only effect, or another doubt; inactive means no such curve, though single readings can be large; an effect the other way counts as inactive or inconclusive.

SMILES	POLI inh	WRN inhibitor	PI5P4Ka inh	POLH inh	Pol kappa inh	Pol beta inh
Cc1ccc(C(=O)OCc2nnc(-c3ccccc3)o2)s1	51%	1%	0	-8%	3%	.
Cc1ccc(-c2n[nH]c(=S)n2/N=C/C=C/c2ccccc2[N+](=O)[O-])cc1	?	?	-17	?	-12%	32µM*
CN(CC(=O)Nc1ccc(F)c(F)c1F)C(=O)/C=C/c1ccco1	50µM*	-16%	-4	?	-38%	.
CCc1cccc2c(C(O)(c3c[nH]c4c(CC)cccc34)c3c[nH]c4c(CC)cccc34)c[nH]c12	7%	.	.	.	-4%	.
CN(C)c1ccc(/C=C/c2ccnc3ccccc23)cc1O	15%	.	.	.	5%	.
O=C(NCCO)Nc1ccc2nc(-c3ccco3)c(-c3ccco3)nc2c1	.	.	.	.	.	4.5µM*
O=C(/C=C/c1ccco1)Nc1nc(-c2ccccn2)cs1	?	?	-93*	?	32µM*	25µM*
Cc1oc(C)c2c(=O)cc(-c3ccc4c(c3)OCO4)cc(OC(=O)c3ccccc3Cl)c12	79µM*	.	.	?	?	18µM*
O=C1OC(c2ccc(F)cc2)=C/C1=C\c1ccc([N+](=O)[O-])o1	.	.	.	.	.	7.1µM*
Cc1ccc(-n2c(SCC(N)=O)nnc2-c2cccnc2)c(C)c1	-5%	2%	-6	-11%	5%	31%
C=C1C=C(C)n2ncc(C(=O)Nc3ccc(C)cn3)c2N1	?	.	.	.	-1%	.
COc1cccc(-n2c(C)nc3c(cnn3-c3ccc(C)cc3)c2=O)c1	3%	0%	-8	8%	-8%	-1%
O=[N+]([O-])c1ccc(O)c(/C=N/NC(=S)Nc2ccc(Cl)cc2Cl)c1	?	3%[11.6 µM]	-66*	-26%	?	-19%
COc1ccc(-n2c(SCC(=O)Nc3ccc4c(c3)OCO4)nc3c([nH]c4ccccc43)c2=O)cc1	0%	.	.	-8%	-2%[60.1 µM]	0%
COc1cc2ccc(=O)oc2cc1OCC(O)C(C)(C)O (centres undefined)	?	-5%	-5	-4%	?	35µM*
O=[N+]([O-])c1ccc(O)c(/C=N/Nc2ncnc3c2cnn3-c2ccccc2)c1	-8%	-6%	-75*	-4%	-13%	8%
CC1(C)[C@@H](O)CC[C@]2(C)[C@H]3C(=O)C=C4[C@@H]5C[C@@](C)(C(=O)O)CC[C@]5(C)CC[C@@]4(C)[C@]3(C)CC[C@@H]12	13%	-6%	0	-17%	34µM*!	11%
O=C1NC(=S)S/C1=C/c1ccc(Oc2cnccn2)cc1	9%	-19%[57.1 µM]	-78*	-15%	4%	-2%
O=C(O)CCCN1C(=O)C2C3C=CC(C2C1=O)C1C(=O)N(CCCC(=O)O)C(=O)C31 (centres undefined)	70%	-24%	-1	-11%	-10%	14%
CCOc1cccc(C(=O)c2ccc(O)c(O)c2O)c1	.	.	.	.	4.5µM*	.
CC(C)(C)OC(=O)N1CCC(c2c(C(=O)NCc3ccc4c(c3)OCO4)cnn2-c2ccc(F)cc2F)CC1	-1%	.	.	-18%	-10%	-26%
N#Cc1ccc(Oc2c(Cl)cncc2Cl)cc1	13%	3%	-11	-7%	-5%	24%
CC(C)C(=O)NC(C)C(c1cccs1)N1CCN(c2ccccc2)CC1 (centres undefined)	8%	9%	-2	-5%	-5%	20µM*
COc1cccc(N2CC(NC(=O)c3cccc(OC)c3OC)CC2=O)c1 (centres undefined)	6%	.	.	-4%	-8%[60.1 µM]	1%
O=C(Cc1nnc(NC(=O)c2ccccc2)s1)N/N=C/c1ccc(O)cc1	?	-6%	-28	-22%	-8%	25µM*
SMILES	POLI inh	WRN inhibitor	PI5P4Ka inh	POLH inh	Pol kappa inh	Pol beta inh
COCCNc1ccc(-c2nc(-c3ccncc3)no2)cc1[N+](=O)[O-]	-16%	.	.	-11%	-12%	?
Cc1ccc(S(=O)(=O)N/N=C\c2ccc([N+](=O)[O-])o2)cc1	?	-4%	.	11%	-15%	-3%
Cc1cc(C)nc(-n2nc(C)c3c2N(Cc2ccccc2C)C(=O)CC3c2ccc(Cl)cc2)n1 (centres undefined)	14%	.	.	-8%	-24%	?
Cc1noc(/C=C/c2ccc(-c3ccccc3Cl)o2)c1[N+](=O)[O-]	?	-7%	3	13µM*	420%	36%
O=c1[nH]c2cc3c(cc2cc1CN(Cc1cccs1)Cc1nnnn1Cc1ccco1)OCCO3	?	?	-83*	18µM*	25µM*	32µM*
O=C1CCCC(O)=C1N=Nc1ccc(Cl)c(Cl)c1	-19%	0%	-19	-18%	-4%	?
CCOc1ccc(-n2c(C)cc(/C=C3/C(=N)N4C(=NC3=O)SN=C4S(C)(=O)=O)c2C)cc1	7%	-13%	-64*	40µM*	-18%	?
O=C(Nc1ccc(O)cc1)c1ccc2c(c1)C(=O)N(N1C(=O)c3ccccc3C1=O)C2=O	-20%	-13%	-3	2%	-14%	?
COc1ccc(Nc2c3c(nc4ccc(NC(=O)/C=C/c5cc(OC)c(OC)c(OC)c5)cc24)CCCC3)cc1OC	?	.	.	3%	?	23%
CCCSc1nnc(NC(=O)CSc2nc3[nH]c(=O)cc(O)c3s2)s1	35µM*	-10%	-72*	56µM*	-29%	.
O=C(O)CN1C(=O)/C(=C\c2ccccc2OCc2ccccc2)SC1=S	.	-8%	-15	79µM*	.	.
Cc1nn(CC(=O)N2CCN(c3ccccc3F)CC2)c(=O)c2cccn12	-8%	.	.	.	-19%	-18%
CCCCCC(O)C=CC1C(O)CC(O)C1CC=CCCCC(=O)O (centres undefined)	.	-6%	4	-6%	.	.
CC(C)c1ccc(OCc2cc(=O)n3c(-c4ccccc4)csc3n2)cc1	?	.	.	?	-24%	20µM*
Cc1ccc(NC(c2ccc(Cl)cc2)c2nnc(-c3cccc(F)c3)o2)cc1C (centres undefined)	29%	.	.	-20%	4%	2%
Cc1cccc2c(N=Nc3ccc(S(=O)(=O)Nc4ccc(Cl)cc4)cc3[N+](=O)[O-])c(O)[nH]c12	7%	-13%	-74*	1%	-18%	-2%
COc1ccc(-c2n[nH]c(C(F)(F)F)c2-c2cc3ccccc3o2)c(O)c1	79µM*	-25%	.	-11%	-3%	0%
COc1cccc(NC(=O)N2CCC(n3c(C)nc4cccnc43)CC2)c1	14%	.	.	-11%	-3%[60.1 µM]	11%
